# In PubChem BioAssay (EPA / NIEHS):
# Calls of active or inactive are those of the source. How the source made its calls: active means hit-call score of the fitted dose curve at least 0.9, where 1 is the maximum; inactive means score below 0.9.
# Legend:
# [1] = ATG_GRE_CIS: Attagene CIS-FACTORIAL HepG2 Assay for human Glucocorticoid Response Elements (GRE) (AID 2282947); details: HepG2 GRE cis-reporter, Attagene multiplex mRNA; actives raise or lower the signal
# Procedure, shortened: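 Transiently transfected HepG2 cells carrying GRE cis-reporter units (endogenous TF activity) dosed 24 h; reporter mRNA quantified by RT-PCR, 6-FAM labelling, HpaI digestion and capillary electrophoresis. Bidirectional fit versus DMSO baseline.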
# [2] = ATG_ISRE_CIS: Attagene CIS-FACTORIAL HepG2 Assay for human Interferon Regulatory Factor 1 (IRF1) binding to an Interferon-Stimulated Response Element (ISRE) (AID 2282948); details: HepG2 ISRE cis-reporter (Attagene), mRNA transcription readout; actives raise or lower the signal
# Procedure, shortened: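 Cell-based cis-reporter assay; HepG2; 24 h exposure; reporter mRNA by RT-PCR plus capillary electrophoresis fluorescence; activity in either direction scored relative to DMSO.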
# [3] = ATG_M_32_CIS: Attagene CIS-FACTORIAL HepG2 Assay for M32 Transcription Factor (Internal Marker) (AID 2282949); details: HepG2 Attagene cis-factorial M32 reporter, mRNA; actives raise or lower the signal;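 further: background control marker of the multiplexed CIS panel rather than a real target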
# Procedure, shortened: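 Fluorescent capillary electrophoresis peaks of HpaI-digested, FAM-labelled RT-PCR reporter products give the signal. Source: transiently transfected human liver HepG2 cells, 24 h after chemical dosing; bidirectional fitting against DMSO.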
# [4] = ATG_M_06_CIS: Attagene CIS-FACTORIAL HepG2 Assay for M06 Transcription Factor (Internal Marker) (AID 2282950); details: HepG2 Attagene CIS-FACTORIAL M06 internal marker reporter; actives raise or lower the signal
# Procedure, shortened: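 HepG2 liver cells, 24 h exposure. Reporter transcripts from transfected cis-element constructs quantified by RT-PCR/capillary electrophoresis fluorescence. Bidirectional curve fit against DMSO.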
# [5] = biological target: Hypoxia-inducible factor 1-alpha (Homo sapiens) (UniProt Q16665); assay: ATG_HIF1a_CIS: Attagene CIS-FACTORIAL HepG2 Assay for human Hypoxia Inducible Factor 1 (HIF1A) (AID 2282951); details: HepG2 Attagene cis-factorial HIF1a reporter transcription; actives raise or lower the signal
# Sequence of Hypoxia-inducible factor 1-alpha (Homo sapiens) (Q16665 whole entry, looked up): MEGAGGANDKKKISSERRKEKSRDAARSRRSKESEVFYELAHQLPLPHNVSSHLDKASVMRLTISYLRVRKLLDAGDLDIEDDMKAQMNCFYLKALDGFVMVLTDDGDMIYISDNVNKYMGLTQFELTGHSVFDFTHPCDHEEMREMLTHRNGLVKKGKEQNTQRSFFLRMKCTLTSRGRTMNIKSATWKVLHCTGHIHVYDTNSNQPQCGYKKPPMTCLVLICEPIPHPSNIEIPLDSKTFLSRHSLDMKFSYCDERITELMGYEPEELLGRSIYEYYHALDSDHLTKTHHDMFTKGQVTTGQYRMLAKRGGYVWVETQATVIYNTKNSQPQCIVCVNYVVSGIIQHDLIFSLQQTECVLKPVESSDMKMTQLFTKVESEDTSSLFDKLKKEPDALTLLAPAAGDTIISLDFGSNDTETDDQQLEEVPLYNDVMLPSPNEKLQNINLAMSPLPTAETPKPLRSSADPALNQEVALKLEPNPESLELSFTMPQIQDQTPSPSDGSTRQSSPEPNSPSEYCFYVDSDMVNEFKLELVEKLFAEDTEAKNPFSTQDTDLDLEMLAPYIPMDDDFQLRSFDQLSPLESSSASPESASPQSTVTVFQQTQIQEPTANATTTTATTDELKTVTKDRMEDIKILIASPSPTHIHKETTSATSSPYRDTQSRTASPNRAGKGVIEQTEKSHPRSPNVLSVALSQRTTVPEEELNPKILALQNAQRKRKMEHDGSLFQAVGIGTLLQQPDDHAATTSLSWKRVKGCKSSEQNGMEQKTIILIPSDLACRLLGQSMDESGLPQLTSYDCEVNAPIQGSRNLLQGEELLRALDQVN
# Procedure, shortened: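 After 24 h chemical exposure of reporter-transfected HepG2 cells, reporter cDNA was PCR-amplified, labelled by 6-FAM primer extension (2 min 95 C, 20 s 68 C, 10 min 72 C), HpaI-cut (2 h, 37 C) and analysed by CE.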
# [6] = biological target: Hepatocyte nuclear factor 6 (Homo sapiens) (UniProt Q9UBC0); assay: ATG_HNF6_CIS: Attagene CIS-FACTORIAL HepG2 Assay for human Hepatocyte Nuclear Factor 6 (HNF6) (AID 2282952); details: HepG2 Attagene cis-factorial HNF6 reporter transcription; actives raise or lower the signal
# Sequence of Hepatocyte nuclear factor 6 (Homo sapiens) (Q9UBC0 whole entry, looked up): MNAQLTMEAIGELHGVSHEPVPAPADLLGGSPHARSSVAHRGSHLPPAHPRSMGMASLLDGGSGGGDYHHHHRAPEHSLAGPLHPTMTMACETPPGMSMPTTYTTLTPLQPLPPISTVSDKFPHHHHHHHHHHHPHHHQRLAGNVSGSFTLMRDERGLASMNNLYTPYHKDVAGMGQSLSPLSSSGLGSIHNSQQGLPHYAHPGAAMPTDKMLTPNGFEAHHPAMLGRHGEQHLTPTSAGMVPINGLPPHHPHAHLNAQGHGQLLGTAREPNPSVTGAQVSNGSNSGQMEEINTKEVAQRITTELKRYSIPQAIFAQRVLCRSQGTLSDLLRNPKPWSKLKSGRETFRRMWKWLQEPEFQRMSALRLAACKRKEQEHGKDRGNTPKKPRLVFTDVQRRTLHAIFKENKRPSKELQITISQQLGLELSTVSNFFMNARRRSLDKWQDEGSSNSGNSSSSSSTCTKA
# Procedure, shortened: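 Multiplexed mRNA reporter assay in transfected HepG2; 24 h dosing; RT-PCR plus capillary electrophoresis fluorescence; DMSO-referenced bidirectional curve fitting.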
# [7] = biological target: Heat shock factor protein 1 (Homo sapiens) (UniProt Q00613); assay: ATG_HSE_CIS: Attagene CIS-FACTORIAL HepG2 Assay for human Heat Shock Transcription Factor 1 (HSE) (AID 2282953); details: HepG2 HSE cis-reporter, Attagene RNA transcription; actives raise or lower the signal
# Sequence of Heat shock factor protein 1 (Homo sapiens) (Q00613 whole entry, looked up, the tested form may be a part): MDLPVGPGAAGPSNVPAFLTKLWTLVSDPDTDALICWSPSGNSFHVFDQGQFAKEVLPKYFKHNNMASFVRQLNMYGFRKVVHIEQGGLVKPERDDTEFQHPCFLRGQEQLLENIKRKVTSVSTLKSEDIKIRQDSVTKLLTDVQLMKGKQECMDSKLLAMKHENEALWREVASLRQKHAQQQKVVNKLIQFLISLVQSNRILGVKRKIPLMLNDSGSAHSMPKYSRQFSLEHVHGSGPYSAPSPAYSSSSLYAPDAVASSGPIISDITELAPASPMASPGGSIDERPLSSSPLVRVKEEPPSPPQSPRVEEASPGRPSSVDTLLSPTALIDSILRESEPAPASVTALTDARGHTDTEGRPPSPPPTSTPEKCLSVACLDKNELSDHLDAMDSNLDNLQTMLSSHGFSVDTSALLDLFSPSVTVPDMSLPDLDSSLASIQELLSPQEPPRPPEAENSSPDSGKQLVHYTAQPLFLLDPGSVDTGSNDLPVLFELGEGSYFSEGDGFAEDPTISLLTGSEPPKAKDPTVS
# Procedure, shortened: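 Endogenous transcription factor activity captured via cis-promoter reporter units transfected into HepG2; treatment lasted 24 h. Fluorescence intensity of reporter fragments analysed with bidirectional curve fitting, DMSO baseline.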
# [8] = ATG_MRE_CIS: Attagene CIS-FACTORIAL HepG2 Assay for human Metal Responsive Element (MRE) (AID 2282954); details: HepG2 MRE cis-reporter transcription, Attagene multiplex; actives raise or lower the signal
# Procedure, shortened: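 HepG2 cells transiently transfected with cis-element-driven reporter units; mRNA measured 24 h after dosing. Reporter transcripts quantified by RT-PCR, FAM labelling, HpaI digestion and capillary electrophoresis; bidirectional fit versus DMSO.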
# [9] = biological target: Paired box protein Pax-6 (Homo sapiens) (UniProt P26367); assay: ATG_Pax6_CIS: Attagene CIS-FACTORIAL HepG2 Assay for human Paired Box 6 (PAX6) (AID 2282956); details: HepG2 CIS-FACTORIAL PAX6 reporter transcription, RNA readout; actives raise or lower the signal
# Sequence of Paired box protein Pax-6 (Homo sapiens) (P26367 whole entry, looked up): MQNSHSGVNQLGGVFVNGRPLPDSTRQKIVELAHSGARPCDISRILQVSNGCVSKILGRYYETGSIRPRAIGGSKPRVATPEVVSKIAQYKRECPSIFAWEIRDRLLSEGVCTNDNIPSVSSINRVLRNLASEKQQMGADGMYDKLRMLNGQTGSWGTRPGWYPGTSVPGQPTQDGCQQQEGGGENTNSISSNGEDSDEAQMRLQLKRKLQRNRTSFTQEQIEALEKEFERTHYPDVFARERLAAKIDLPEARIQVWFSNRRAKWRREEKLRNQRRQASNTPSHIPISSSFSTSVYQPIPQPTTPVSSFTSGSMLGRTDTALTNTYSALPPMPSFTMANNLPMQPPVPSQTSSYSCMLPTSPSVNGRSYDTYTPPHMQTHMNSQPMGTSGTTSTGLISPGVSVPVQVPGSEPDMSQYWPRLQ
# Procedure, shortened: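 Multiplexed cis-reporter HepG2 system; 24 h treatment; reporter mRNA read by RT-PCR/CE fluorescence; bidirectional fit vs DMSO.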
# [10] = ATG_PXRE_CIS: Attagene CIS-FACTORIAL HepG2 Assay for human Pregnane X Receptor Element (PXRE) (AID 2282957); details: HepG2 Attagene CIS-FACTORIAL PXRE reporter, mRNA; actives raise or lower the signal
# Procedure, shortened: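 Cells: HepG2, transiently transfected reporter units under cis promoter control. Exposure: 24 h. Detection: reporter mRNA via RT-PCR/CE fluorescence; bidirectional fitting, DMSO-referenced.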
# [11] = ATG_PPRE_CIS: Attagene CIS-FACTORIAL HepG2 Assay for human Peroxisome Proliferator-activated Response Element (PPRE) (AID 2282958); details: HepG2 PPRE cis-element reporter, Attagene transcription factor profiling; actives raise or lower the signal
# Procedure, shortened: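 PPRE activity in HepG2: transient cis-reporter transfection, 24 h compound incubation, reporter mRNA by RT-PCR and CE fluorescence; gain/loss fitted against DMSO.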
# [12] = ATG_RORE_CIS: Attagene CIS-FACTORIAL HepG2 Assay for human RAR-related Orphan Receptor Element (RORE) (AID 2282959); details: HepG2 Attagene cis-factorial RORE reporter, mRNA; actives raise or lower the signal
# Procedure, shortened: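 A 24-hour exposure of transfected HepG2 hepatoma cells precedes RNA isolation and reporter RT-PCR. Labeled products are digested with HpaI and resolved by capillary electrophoresis, with gain or loss of signal scored relative to DMSO.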
# [13] = ATG_Sox_CIS: Attagene CIS-FACTORIAL HepG2 Assay for human SRY-box transcription factor (SOX) (AID 2282960); details: HepG2 Attagene cis-factorial SOX reporter, mRNA; actives raise or lower the signal
# Procedure, shortened: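 HepG2, cis reporter units, 24 h exposure. Reporter mRNA: RT-PCR → FAM labelling → HpaI → CE fluorescence. Bidirectional fit vs DMSO.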
# [14] = biological target: Transcription factor Sp1 (Homo sapiens) (UniProt P08047); assay: ATG_Sp1_CIS: Attagene CIS-FACTORIAL HepG2 Assay for human Specificity Protein 1 (Sp1) (AID 2282961); details: HepG2 Sp1 cis-reporter transcription, actives raise or lower the signal
# Sequence of Transcription factor Sp1 (Homo sapiens) (P08047 whole entry, looked up, the tested form may be a part): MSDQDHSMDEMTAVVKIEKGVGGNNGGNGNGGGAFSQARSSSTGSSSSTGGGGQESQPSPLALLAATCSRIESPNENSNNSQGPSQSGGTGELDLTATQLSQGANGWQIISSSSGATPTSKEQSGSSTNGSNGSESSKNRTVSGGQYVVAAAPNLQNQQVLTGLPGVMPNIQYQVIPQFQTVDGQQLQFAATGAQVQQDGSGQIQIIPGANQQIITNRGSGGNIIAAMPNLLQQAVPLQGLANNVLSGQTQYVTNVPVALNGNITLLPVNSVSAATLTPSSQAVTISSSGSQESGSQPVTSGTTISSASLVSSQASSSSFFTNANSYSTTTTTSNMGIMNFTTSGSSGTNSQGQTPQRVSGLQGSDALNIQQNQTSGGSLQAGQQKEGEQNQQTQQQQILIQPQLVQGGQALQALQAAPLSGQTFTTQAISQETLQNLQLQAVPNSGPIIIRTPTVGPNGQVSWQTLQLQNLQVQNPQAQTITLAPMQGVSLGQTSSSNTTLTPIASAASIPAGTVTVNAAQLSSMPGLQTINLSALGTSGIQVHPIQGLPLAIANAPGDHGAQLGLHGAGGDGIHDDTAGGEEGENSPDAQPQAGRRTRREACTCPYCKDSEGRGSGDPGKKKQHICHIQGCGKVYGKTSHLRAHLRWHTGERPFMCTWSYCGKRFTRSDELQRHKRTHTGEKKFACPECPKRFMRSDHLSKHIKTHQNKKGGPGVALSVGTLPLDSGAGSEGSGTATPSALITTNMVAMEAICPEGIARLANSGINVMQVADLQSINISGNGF
# Procedure, shortened: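 Liver-derived HepG2 cells, cis-element reporter library, 24 h treatment; RNA isolated, cDNA amplified with reporter-specific primers, FAM-labeled fragments sized on capillary analyzer. DMSO baseline, bidirectional curve fit.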
# [15] = ATG_SREBP_CIS: Attagene CIS-FACTORIAL HepG2 Assay for human Sterol Regulatory Element Binding (SREBP) (AID 2282962); details: HepG2 Attagene cis-factorial SREBP reporter, mRNA; actives raise or lower the signal
# Procedure, shortened: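 mRNA induction of transfected cis-promoter reporters in HepG2 cells, 24 h post-dose. Detection: RT-PCR with 6-FAM-labelled products, HpaI digest, capillary electrophoresis. DMSO served as negative control and baseline.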
# [16] = biological target: Signal transducer and activator of transcription 3 (Homo sapiens) (UniProt P40763); assay: ATG_STAT3_CIS: Attagene CIS-FACTORIAL HepG2 Assay for human Signal Transducer and Activator of Transcription 3 (STAT3) (AID 2282963); details: HepG2, Attagene cis-factorial STAT3 reporter transcription; actives raise or lower the signal
# Sequence of Signal transducer and activator of transcription 3 (Homo sapiens) (P40763 whole entry, looked up): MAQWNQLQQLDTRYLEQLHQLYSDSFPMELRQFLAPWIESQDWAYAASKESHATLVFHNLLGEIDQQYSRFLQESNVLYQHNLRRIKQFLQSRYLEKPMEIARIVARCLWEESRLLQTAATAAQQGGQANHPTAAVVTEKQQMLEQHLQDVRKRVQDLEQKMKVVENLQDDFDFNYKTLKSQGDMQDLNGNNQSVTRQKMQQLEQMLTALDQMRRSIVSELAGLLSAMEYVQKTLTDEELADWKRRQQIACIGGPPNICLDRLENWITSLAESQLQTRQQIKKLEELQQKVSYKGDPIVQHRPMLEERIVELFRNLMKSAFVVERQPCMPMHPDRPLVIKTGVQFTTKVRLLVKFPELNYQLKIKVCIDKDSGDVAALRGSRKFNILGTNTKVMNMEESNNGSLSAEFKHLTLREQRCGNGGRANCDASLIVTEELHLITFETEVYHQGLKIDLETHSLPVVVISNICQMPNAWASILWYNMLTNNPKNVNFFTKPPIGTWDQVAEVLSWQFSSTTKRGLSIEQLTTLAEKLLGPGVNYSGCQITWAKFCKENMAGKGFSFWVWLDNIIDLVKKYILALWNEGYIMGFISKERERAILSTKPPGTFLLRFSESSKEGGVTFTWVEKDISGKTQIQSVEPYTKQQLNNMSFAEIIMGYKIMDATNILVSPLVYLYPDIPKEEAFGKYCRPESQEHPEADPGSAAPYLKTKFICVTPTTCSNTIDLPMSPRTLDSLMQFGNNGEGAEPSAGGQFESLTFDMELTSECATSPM
# Procedure, shortened: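 HepG2 cells transiently transfected with multiple cis-element-driven reporter units report endogenous transcription factor activity. After 24 h compound exposure, reporter mRNA is measured by RT-PCR, 6-FAM labelling, HpaI digestion and capillary electrophoresis. Fitted bidirectionally versus DMSO.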
# [17] = ATG_TA_CIS: Attagene CIS-FACTORIAL HepG2 Assay for human TA Basal Promoter (AID 2282964); details: HepG2 Attagene CIS-factorial TA basal promoter reporter; actives raise or lower the signal
# Procedure, shortened: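 Fluorescence from labelled RT-PCR reporter fragments, separated by capillary electrophoresis, gives the signal. Cells: HepG2 transiently carrying multiple reporter units, 24 h chemical dosing. Gain or loss relative to DMSO.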
# [18] = ATG_TCF_b_cat_CIS: Attagene CIS-FACTORIAL HepG2 Assay for human T-Cell-Factor with beta-catenin (TCF/b-cat) (AID 2282965); details: HepG2 TCF/beta-catenin cis-reporter transcription, actives raise or lower the signal
# Procedure, shortened: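 Cells of the HepG2 line carry transiently transfected reporter units whose promoters respond to endogenous factors. Twenty-four hours post-dosing, reporter mRNA induction is measured by fluorescent RT-PCR and capillary electrophoresis, with DMSO as baseline.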
# [19] = ATG_TAL_CIS: Attagene CIS-FACTORIAL HepG2 Assay for human TAL Basal Promoter (AID 2282966); details: HepG2 Attagene cis-factorial TAL promoter reporter; actives raise or lower the signal;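 further: background control endpoint measuring basal TAL promoter reporter mRNA not a specific factor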
# Procedure, shortened: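 RT-PCR plus capillary electrophoresis quantifies reporter mRNA induction in transiently transfected HepG2 cells after 24 h chemical treatment. DMSO serves as negative control and baseline for bidirectional fitting.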
# [20] = ATG_PBREM_CIS: Attagene CIS-FACTORIAL HepG2 Assay for human Phenobarbital-responsive Enhancer Module (PBREM) (AID 2282955); details: HepG2 PBREM cis-reporter, Attagene multiplexed transcription; actives raise or lower the signal
# Procedure, shortened: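 Measures endogenous factor action on a phenobarbital-responsive enhancer module. HepG2 transiently carrying cis reporters, 24 h treatment, mRNA read-out by RT-PCR plus capillary electrophoresis.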
smiles,measurement,setting,value
O=C(c1ccccc1)C(Cl)Cl,outcome,[1],inactive
same,AC50,[2],14.9 µM (active)
same,outcome,[3],inactive
same,outcome,[4],inactive
same,outcome,[5],inactive
same,outcome,[6],inactive
same,outcome,[7],inactive
same,AC50,[8],26.7 µM (active)
same,AC50,[9],26.8 µM (active)
same,outcome,[10],inactive
same,outcome,[11],inactive
same,outcome,[12],inactive
same,AC50,[13],25.7 µM (active)
same,AC50,[14],25.2 µM (active)
same,AC50,[15],26.4 µM (active)
same,outcome,[16],inactive
same,outcome,[17],inactive
same,AC50,[18],25 µM (active)
same,outcome,[19],inactive
c1cc[c]([Hg][c]2ccccc2)cc1,outcome,[1],inactive
same,outcome,[2],inactive
same,outcome,[3],inactive
same,outcome,[4],inactive
same,outcome,[5],inactive
same,outcome,[6],inactive
same,outcome,[7],inactive
same,AC50,[8],14.4 µM (active)
same,outcome,[9],inactive
same,outcome,[10],inactive
same,outcome,[11],inactive
same,AC50,[12],25.6 µM (active)
same,outcome,[13],inactive
same,AC50,[14],24.5 µM (active)
same,outcome,[15],inactive
same,outcome,[16],inactive
same,outcome,[17],inactive
same,outcome,[18],inactive
same,outcome,[19],inactive
COS(=O)(=O)c1ccc(C)cc1,outcome,[1],inactive
same,outcome,[2],inactive
same,outcome,[3],inactive
same,outcome,[4],inactive
same,outcome,[5],inactive
same,outcome,[6],inactive
same,outcome,[7],inactive
same,outcome,[8],inactive
same,outcome,[9],inactive
same,outcome,[10],inactive
same,outcome,[11],inactive
same,outcome,[12],inactive
same,outcome,[13],inactive
same,outcome,[14],inactive
same,outcome,[15],inactive
same,outcome,[16],inactive
same,outcome,[17],inactive
same,outcome,[18],inactive
same,outcome,[19],inactive
CC(C)C1CCC(Cc2ccc(Cl)cc2)C1(O)Cn1cncn1 (configuration not stated),outcome,[1],inactive
same,outcome,[2],inactive
same,outcome,[3],inactive
same,outcome,[4],inactive
same,outcome,[5],inactive
same,outcome,[6],inactive
same,outcome,[7],inactive
same,AC50,[8],11 µM (active)
same,outcome,[20],inactive
same,outcome,[9],inactive
same,AC50,[10],1.04 µM (active)
same,outcome,[12],inactive
same,outcome,[13],inactive
same,outcome,[14],inactive
same,outcome,[15],inactive
same,outcome,[16],inactive
same,outcome,[17],inactive
same,outcome,[18],inactive
same,outcome,[19],inactive
NC(=S)Nc1ccccc1,outcome,[1],inactive
same,outcome,[2],inactive
same,outcome,[3],inactive
same,outcome,[4],inactive
same,outcome,[5],inactive
same,outcome,[6],inactive
same,outcome,[7],inactive
same,outcome,[8],inactive
same,outcome,[9],inactive
same,outcome,[10],inactive
same,outcome,[11],inactive
same,outcome,[12],inactive
same,outcome,[13],inactive
same,outcome,[14],inactive
same,outcome,[15],inactive
same,outcome,[16],inactive
same,outcome,[17],inactive
same,outcome,[18],inactive
same,outcome,[19],inactive
CCNc1nc(NC(C)(C)C)nc(SC)n1,outcome,[1],inactive
same,AC50,[2],100 µM (active)
same,outcome,[3],inactive
same,outcome,[4],inactive
same,outcome,[5],inactive
same,outcome,[6],inactive
same,outcome,[7],inactive
same,AC50,[8],118 µM (active)
same,outcome,[9],inactive
same,AC50,[10],1.67 µM (active)
same,AC50,[11],144 µM (active)
same,outcome,[12],inactive
same,outcome,[13],inactive
same,outcome,[14],inactive
same,outcome,[15],inactive
same,outcome,[16],inactive
same,outcome,[17],inactive
same,outcome,[18],inactive
CC(C#N)CCC#N (configuration not stated),outcome,[1],inactive
same,outcome,[2],inactive
same,outcome,[3],inactive
same,outcome,[4],inactive
same,outcome,[5],inactive
same,outcome,[6],inactive
same,outcome,[7],inactive
same,outcome,[8],inactive
same,outcome,[9],inactive
same,outcome,[10],inactive
same,outcome,[11],inactive
same,outcome,[12],inactive
same,outcome,[13],inactive
same,outcome,[14],inactive
same,outcome,[15],inactive
same,outcome,[16],inactive
same,outcome,[17],inactive
same,outcome,[18],inactive
same,outcome,[19],inactive
